The values that follow come from PubChem BioAssay AID841 (Emory University Molecular Libraries Screening Center, 2007).

In all, about 140,000 compounds went through this assay and about 2,100 (1.5%) were called active. This excerpt belongs to a sample that is enriched for actives. Values without a mark were called inactive. Rule as the data show it: active = protection mostly above about 24% (no sharp cut-off); inactive = mostly below about 26%.

A short description of the assay: blockers of measles virus-induced cell death – single point, MLSMR library, absorbance, measles RdRp inhibitor project, primary screen (AID 841). To be noted: Measles virus-infected cells, CPE protection, at 4 µM, stronger effect = higher value.
Regarding `CNC(=O)N(C)c1nnc(C(C)(C)C)s1`, the protection (pct of control) was 54.7% (active).

Consider `CC(C(=O)Nc1ccc(Cl)cc1Cl)N1CC=C(c2ccccc2)CC1` (stereo not given), for which the protection (pct of control) is 9.49%.

In the case of `c1ccc2sc(C3CCCNC3)nc2c1` (stereo not given), the protection (pct of control) is 54.6% (active).

With `CN(C)c1ccc(/C=C2\CC3C4CC=C5CC(O)CCC5(C)C4CCC3(C)C2=O)cc1` (stereo not given), the protection (pct of control) is 2.96%.

Take `Cc1cccc(OP(=O)(Oc2cccc(C)c2)OC(c2ccccc2)C(F)(F)F)c1` (stereo not given): the protection (pct of control) was 1.45%.

For the compound `O=C1NC(=O)C(CCc2ccccn2)(Cc2cccc(Cl)c2Cl)C(=O)N1c1ccc(Br)cc1` (stereo not given), the protection (pct of control) is 10.4%.

Regarding `Cc1nc2ccccn2c1P(=S)(N1CCCCC1)N1CCCCC1`, the protection (pct of control) is 4.18%.

Regarding `COC(=O)C(O)(c1ccc(NC(=O)c2ccco2)c(OC)c1)C(F)(F)F` (stereo not given), the protection (pct of control) was 3.68%.

`COC(=O)CN1C(=O)C2(C(C(=O)OC)=C(N)Oc3ccccc32)C2=C1CC(C)(C)CC2=O` (stereo not given): the protection (pct of control) is 2.86%.

As for `CN1CCN(c2cc(N3CCNCC3)ccc2[N+](=O)[O-])CC1`, the protection (pct of control) was 21.6%.

Take `CN(C)C(=O)Oc1ccc(OCc2cccc[n+]2C)cc1`: the protection (pct of control) was 6.21%.

Turning to `CCOC(=O)C(O)(c1ccc(N)c(OC)c1)C(F)(F)F` (stereo not given), the protection (pct of control) is 3.68%.

Take `CCOC(=O)CC1=C(C(=O)OCC)C2(C(=O)N1)C(C(=O)OC)=C(N)Oc1ccccc12` (stereo not given): the protection (pct of control) was 9.79%.

Take `CCC(=O)CC(c1ccc([N+](=O)[O-])cc1)c1c(O)c2ccccc2oc1=O` (stereo not given): the protection (pct of control) is 15.5%.

For `CC(=O)N(C1=NCCCS1)c1ccccc1F`, the protection (pct of control) is 62.1% (active).

Take `C=CCN1C(=O)C2(C(C(=O)OCC)=C(N)Oc3c2c(=O)oc2ccccc32)c2ccccc21` (stereo not given): the protection (pct of control) was 81% (active).

With `O=C(C1CC(=O)N(C2CCCC2)C1)N1CCC2(CC1)OCCO2` (stereo not given), the protection (pct of control) is 38.9% (active).

On to `CC(=O)Nc1ccccc1C(=O)OCC(=O)c1cccc2ccccc12`, for which the protection (pct of control) was 26.2%.

As for `Cc1cccc(-n2c(O)c(/C=N/N3CCOCC3)c(=O)[nH]c2=S)c1`, the protection (pct of control) is 1.74%.

With `Cn1c(C(=O)N2CCC(C(=O)N3CCC4(CC3)OCCO4)CC2)cc2sccc21`, the protection (pct of control) is 8.88%.

Take `CC(C)N(CC#CCC1(O)c2ccccc2-c2ccccc21)C(C)C`: the protection (pct of control) was 14.5%.

With `COc1ccc(C2N3CC(C)(C)CN23)cc1` (stereo not given), the protection (pct of control) is 8.77%.

For `Cc1nn(Cc2ccccc2Cl)c(Cl)c1C(=O)OC(C(=O)NC(N)=O)C(C)C` (stereo not given), the protection (pct of control) was 14%.

For the compound `O=c1[nH]c(=S)n(C2CC2)c(O)c1/C=N/N1CCOCC1`, the protection (pct of control) is 5.81%.

Regarding `CCN(N=Nc1nonc1OC)c1nonc1OC`, the protection (pct of control) is 5.4%.

For the compound `Cc1ccnc(-n2c(C)cc(/C=C3\C(=O)NC(=S)N(C)C3=O)c2C)c1`, the protection (pct of control) is 5.91%.

As for `CCOC(=O)C(O)(c1ccc(NC(=O)c2ccco2)c(OC)c1)C(F)(F)F` (stereo not given), the protection (pct of control) was 39.8% (active).

For the compound `CCOC(=O)C(O)(c1ccc(N=Cc2ccccc2O)c(C)c1)C(F)(F)F` (stereo not given), the protection (pct of control) is 5.53%.

Consider `Cc1ccc(N2C(=O)NC(=O)C(CCc3ccncc3)(Cc3cccc(Cl)c3Cl)C2=O)cc1` (stereo not given), for which the protection (pct of control) was 7.36%.

Take `COc1c(O)ccc2c1-c1c3c(cc4c1C(C2)N(C)CC4)OCO3` (stereo not given): the protection (pct of control) is 6.07%.
